From the OligoGym collection

Target: PLEKHA8
Assay: pooled miR-30 sensor sort-seq; sequence = guide strand
Conditions: shRNA
Note: reference of the scale not given here.

Sequence	sensor-assay potency score (higher = more potent)
ATTATCTACAGAATGAACTTGA	1.24
ATTTCCAACAAGATCCATCTTA	0.673
TTTCCAACAAGATCCATCTTAA	-0.407
TAATATTTCCAACAAGATCCAT	-0.589
TTCACAAGTGCTCAACTCCATT	-1.47
TTGAATTTCACAGACTGCCATT	-0.888
AATATTTCCAACAAGATCCATC	-1.17
TAATAGGACAATATTCCCCCAC	-0.473
TTCCATTCCATCTTCCTTCCTT	0.675
TTCAGCAAACTCTTTCTCCTTC	0.589
TAGGGCTGTCTGGATATCCTTC	-0.391
TATCTACAGAATGAACTTGAAT	-1.22

Target: PLEKHB1
Assay: as above
Conditions: shRNA

Sequence	sensor-assay potency score (higher = more potent)
TCTCATCGTGGTAGTATCCCAG	-0.247
TCATCCTTGGTCTCCGCACAGA	-1.23
TAGTAGTCTTGGTACGGGCTGT	-0.059
TTCCCGTAGGTTCACAGTCAGC	-1.99
TAGGGCGGTCCGTAGTAGCTGC	-0.166
TCTGTCTCCACAGCCAGCCGCC	-1.23
TAGGGCATCATCCTTGGTCTCC	-0.411
TGAAGTGGATGAGCACACGGTC	-1.12
TATGTCACGGACATTGAAGTGG	-0.329
TCGTAGTAGTCTTGGTACGGGC	-1.27
TAGTAGCTGCGGACATACGTGG	-1.12
TTGAAGTGGATGAGCACACGGT	-0.311

Target: PLEKHJ1
Assay: as above
Conditions: shRNA

Sequence	sensor-assay potency score (higher = more potent)
TTTATTTGAACAGAACAAGCAC	0.502
TTGAACAGAACAAGCACCCTGG	0.692
TTCGTTCCTGTAGAAGATGAGG	-0.827
TTATTTGAACAGAACAAGCACC	-0.886
TGTACATTCATTCAGCACGGGG	-1.25
TATGCCGAACTGTTCCAGGGGG	-0.541
TGACACTGCTCCTCGCTGCTGC	-0.0748
TAGAAGATGAGGCTTCTCCGCA	-0.0375
TCAGGGTCCTCAATGAAGCTGA	-0.114
ATGAACTCGTAGCTGGCCCGAC	-0.947
TTTGAACAGAACAAGCACCCTG	0.823
TTCCTGTAGAAGATGAGGCTTC	0.247

Target: PLEKHN1
Assay: as above
Conditions: shRNA

Sequence	sensor-assay potency score (higher = more potent)
TTCTTGGAGAGCAAGTAGGGGC	-0.773
TAGCTCCAGGTAGCAGTCGCTG	-1.67
TGACCGTAGTCCTCGTAGCTGG	-1.04
TTTCTGGAGAAGGAGGCCCGGA	-1.45
